# Reference: PubChem BioAssay (NCATS)
# Several values for one entry are separate records, joined by “and”; a condition that tells them apart may be missing. Identical values can stand only once. Unmarked numbers belong to inactive results. Records with an inconclusive call do not appear. A call without a number means that no potency is given here. Activity calls are given as the source filed them. Unless noted, calls follow the shape of the dose curve; as a rule, active = well fitted curve in the direction sought with a large enough effect; inconclusive = small, poorly fitted or top-dose-only effect, or another doubt; inactive = no such curve, though single readings can be large; an effect the other way counts as inactive or inconclusive.
# Tests used:
# [1] = qHTS to identify inhibitors of the type 1 interferon - major histocompatibility complex class I in skeletal muscle: primary screen against the NCATS Pharmaceutical Collection (AID 1347407);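 also: luminescence of HiBiT knocked into endogenous HLA-B as interferon-induced MHC class I level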
# How it was run: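 A qHTS format is used: 8-point, 1:5 compound series with 46 uM top final concentration, applied alongside 4 ng/ml IFN-beta to HLA-B*08:01-HiBiT knock-in myoblasts. Luminescence is measured after 24 h treatment.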
# [2] = qHTS for inhibitors of adenylyl cyclases using a fission yeast platform: a pilot screen against the NCATS LOPAC library (AID 1347410)
# How it was run: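 Inhibition of GNAS-stimulated AC9 activity in S. pombe was inferred from derepression of a PKA-repressed fbp1-GFP reporter, measured as cytometric fluorescence after 18 h at 30C with compounds at up to 57 µM.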
# [3] = qHTS to identify inhibitors of the type 1 interferon - major histocompatibility complex class I in skeletal muscle: primary screen against the NCATS Mechanism Interrogation Plate v5.0 (MIPE) Libary (AID 1347411); also: nearly all actives have a fitted effect of over 65% in size
# How it was run: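 Seed engineered human myoblasts (HLA-B HiBit) in medium without dexamethasone containing 4 ng/ml IFN-beta; after 1 hr add compound titrations (top 46 uM final). Incubate 24 hrs at 37 C, lyse 10 min with HiBiT reagent, read luminescence.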
# [4] = biological target: Protein phosphatase 1D (Homo sapiens) (UniProt O15297); assay: RapidFire Mass Spectrometry qHTS Assay for Modulators of WT P53-Induced Phosphatase 1 (WIP1) (AID 1347424);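 also: amount of dephosphorylated VEPPL-S-QETFS peptide product formed by WIP1; series mostly up to about 63 µM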
# How it was run: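 Mass-spectrometric measurement of dephosphorylated peptide after a 5 min room-temperature reaction of 10 nM WIP1 with 2 uM phosphopeptide, following 1 h compound preincubation in 30 mM MgCl2 buffer.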
# [5] = biological target: Protein phosphatase 1D (Homo sapiens) (UniProt O15297); assay: Rhodamine-PBP qHTS Assay for Modulators of WT P53-Induced Phosphatase 1 (WIP1) (AID 1347425)
# How it was run: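 Steps: enzyme with Rh-PBP sensor and compounds, room-temperature incubation of 1 hr, baseline read, addition of VEPPL-pS-QETFS (10 uM final), kinetic fluorescence reads at 525/598 nm. Activity equals final minus baseline signal.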
# [6] = Primary qHTS for inhibitors of La Crosse Virus (LACV) - induced cell death in SH-SY5Y cells (AID 1508616);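 also: top concentration of the series differs between compounds; higher means more rescue of cells from virus-induced death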
# How it was run: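 SH-SY5Y, 6000 cells/well; cpd via pin tool in DMSO; LACV 0.01 MOI; 6 d 37C 5% CO2; ATPLite, 5 min RT; luminescence normalized to ±virus DMSO controls.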
# [7] = biological target: Calcium and integrin-binding protein 1 (Homo sapiens) (UniProt Q99828); assay: Validation qHTS for Identification of Calcium Integrin Binding protein 1 (CIB1) Competitor (AID 1508618)
# How it was run: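 In this qHTS validation, the LOPAC set (up to 114 uM) was tested for blocking CIB1 binding to a fluorescein-tagged alphaIIb peptide, with FP detection at 480/540 nm.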
# [8] = biological target: Calcium and integrin-binding protein 1 (Homo sapiens) (UniProt Q99828); assay: Primary qHTS for Identification of Calcium Integrin Binding Protein 1 (CIB1) Competitor (AID 1508620);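 also: GST tagged CIB1 binding a fluorescein labelled alphaIIb integrin peptide tracer; top concentration of the series differs between compounds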
# How it was run: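 Fluorescence polarization competition: CIB1-GST (1 uM final) preincubated with compound 15 min at room temperature, then FITC-labeled alphaIIb peptide (100 nM final) added for another 15 min. Polarization read at Ex 480/Em 540.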
# [9] = A High-Content qHTS Against Drug Library for the Identification of Small Molecules that Inhibit DYT1 Early Onset Primary Dystonia-Associated Cell Pathology (AID 1645839; calls by dose curve; also: series mostly up to about 46 µM)
# How it was run: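 Induced EGFP-delE TorsinA cells are imaged after 48 h of compound treatment. Punctate fusion-protein distribution gives the %pathology value, while nuclei counts flag toxicity. Wild-type EGFP-hTOR1A cells define the normal pattern.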
# [10] = HepG2 cells viability qHTS for Zika virus inhibitors (AID 1347168)
# How it was run: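 To flag cytotoxic protease inhibitors, viability is measured by ATP-dependent luminescence (CellTiter Glo) after cells attached overnight receive compound for 24 to 48 hours in DMEM with 4% FBS.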
# [11] = Tertiary RLuc qRT-PCR qHTS assay for Zika virus inhibitors (AID 1347169); also: top concentration of the series differs between compounds; nearly all actives have a fitted effect of over 55% in size
# How it was run: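 Inhibition of ZIKV-RLuc replication in Vero cells, read as Renilla luminescence 1-1.5 hrs after live-cell substrate addition, following 48-72 hrs infection at MOI 1-2 in presence of compound.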
# [12] = Counterscreen qHTS for small molecule stabilizers of the endoplasmic reticulum resident proteome: GLuc-NoTag assay (AID 1508627); also: series mostly up to about 76 µM
# How it was run: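 Secreted GLuc lacking the SERCaMP modification is measured in SH-SY5Y cells exposed to compound for 19 h and then to thapsigargin (100 nM, 4 h) to deplete ER calcium; hits retested at 11 concentrations, up to 76.6 uM.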
# [13] = biological target: Cytochrome P450 2D6 (Homo sapiens) (UniProt P10635); assay: Cytochrome P450 family 2 subfamily D member 6 (CYP2D6) small molecule antagonists: luciferase biochemical (cell-free) qHTS assay (AID 1645840; active = well fitted curve in the direction sought with a large enough effect in the repeat runs; an effect the other way counts as inactive or inconclusive; also: nearly all actives have a fitted effect of over 55% in size; also: potency is read from the fitted curve at half-maximal effect)
# How it was run: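 P450-Glo CYP2D6 system: proluciferin substrate converted by enzyme to luciferin, read by luminescence proportional to activity. Enzyme-substrate mix with compound 10 min at room temperature, then NADPH regeneration 1 h before detection reagent.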
# [14] = qHTS to identify inhibitors of the type 1 interferon - major histocompatibility complex class I in skeletal muscle: primary screen against the NCATS LOPAC collection (AID 1347405);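 also: human myoblasts with HiBiT tag on endogenous HLA-B stimulated by IFN-beta; lytic HiBiT luminescence reporting HLA-B protein level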
# How it was run: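 First, engineered myoblasts carrying HLA-B-HiBiT were seeded in medium lacking dexamethasone with 4 ng/ml IFN-beta. After 1 hr, compounds were pinned in (top 46 uM final, 7 points). After 24 hrs at 37 C, luminescence was measured following 10 min lysis.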
# [15] = Validation qHTS assay for inhibitors of Activation Induced Cytidine Deaminase (AID): UDG Counterscreen signal (AID 1347427)
# How it was run: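 Fluorescence at 560 nm excitation, 665 nm emission reports UDG signal after 250 mM NaOH (2x) addition and 30 min. Enzymes (AID 1 uM, UDG 2 U/mL, at 4/3x) preincubated 10 min with compound, then 4 h with 4x 250 nM DJC20/DJC23 substrate at room temperature.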
# [16] = biological target: Single-stranded DNA cytosine deaminase (Homo sapiens) (UniProt Q9GZX7); assay: Validation qHTS assay for inhibitors of Activation Induced Cytidine Deaminase (AID): AID signal (AID 1347429)
# How it was run: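 Steps: dispense AID with UDG; pin-transfer compound up to 114 uM final; add DJC20/DJC23 substrate and hold 4 hr at room temperature; add NaOH, hold 30 min; read FRET signal (540/590 nm).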
# [17] = Primary qHTS for small molecule stabilizers of the endoplasmic reticulum resident proteome: Secreted ER Calcium Modulated Protein (SERCaMP) assay (AID 1508630)
# How it was run: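 The SH-SY5Y reporter protocol was run at 3 concentrations up to 38.3 uM (primary) or 11 concentrations (follow-up): 16 h compound, 100 nM thapsigargin for 4 h, then extracellular luciferase luminescence.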
# [18] = Confirmatory qHTS for small molecule stabilizers of the endoplasmic reticulum resident proteome: Secreted ER Calcium Modulated Protein (SERCaMP) assay (AID 1508628); also: series mostly up to about 76 µM; nearly all actives have a fitted effect of over 40% in size
# How it was run: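 Reporter secretion upon ER calcium depletion (100 nM thapsigargin, 4 h, 37C) is measured as medium luminescence with coelenterazine, after 16 h compound pretreatment of SH-SY5Y-GLuc-SERCaMP cells; primary at three concentrations up to 38.3 uM, follow-up at 11 (up to 76.6 uM).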
# [19] = biological target: Calcium and integrin-binding protein 1 (Homo sapiens) (UniProt Q99828); assay: Confirmatory qHTS for Identification of Calcium Integrin Binding Protein 1 (CIB1) Competitor (AID 1508617); also: potency is read from the fitted curve at half-maximal effect; nearly all actives have a fitted effect of over 65% in size
# How it was run: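 Binding competition between test compounds and fluorescent alphaIIb peptide for 1 uM CIB1-GST is monitored by FP at 480/540 nm. Final compound range is up to 114 uM; unlabeled peptide serves as reference competitor.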
# Sequence of Cytochrome P450 2D6 (Homo sapiens) (P10635 whole entry, looked up): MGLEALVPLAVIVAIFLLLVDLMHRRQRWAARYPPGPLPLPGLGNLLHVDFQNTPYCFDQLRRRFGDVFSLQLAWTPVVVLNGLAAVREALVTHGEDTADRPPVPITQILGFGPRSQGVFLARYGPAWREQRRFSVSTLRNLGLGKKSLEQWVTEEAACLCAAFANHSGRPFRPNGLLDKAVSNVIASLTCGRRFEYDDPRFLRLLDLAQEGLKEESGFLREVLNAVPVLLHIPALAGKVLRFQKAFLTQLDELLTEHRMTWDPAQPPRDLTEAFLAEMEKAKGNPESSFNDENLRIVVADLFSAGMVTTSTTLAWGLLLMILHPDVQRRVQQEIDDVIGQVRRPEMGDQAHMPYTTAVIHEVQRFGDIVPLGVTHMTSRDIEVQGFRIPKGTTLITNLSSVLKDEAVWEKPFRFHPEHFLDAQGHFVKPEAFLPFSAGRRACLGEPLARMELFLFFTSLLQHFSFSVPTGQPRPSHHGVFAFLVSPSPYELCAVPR
# Sequence of Single-stranded DNA cytosine deaminase (Homo sapiens) (Q9GZX7 whole entry, looked up): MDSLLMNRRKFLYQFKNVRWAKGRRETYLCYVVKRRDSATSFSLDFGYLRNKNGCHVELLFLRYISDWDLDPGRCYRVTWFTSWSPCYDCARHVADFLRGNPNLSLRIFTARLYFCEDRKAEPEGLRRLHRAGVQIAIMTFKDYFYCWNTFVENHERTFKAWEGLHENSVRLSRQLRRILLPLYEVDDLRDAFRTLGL
# Sequence of Protein phosphatase 1D (Homo sapiens) (O15297 whole entry, looked up): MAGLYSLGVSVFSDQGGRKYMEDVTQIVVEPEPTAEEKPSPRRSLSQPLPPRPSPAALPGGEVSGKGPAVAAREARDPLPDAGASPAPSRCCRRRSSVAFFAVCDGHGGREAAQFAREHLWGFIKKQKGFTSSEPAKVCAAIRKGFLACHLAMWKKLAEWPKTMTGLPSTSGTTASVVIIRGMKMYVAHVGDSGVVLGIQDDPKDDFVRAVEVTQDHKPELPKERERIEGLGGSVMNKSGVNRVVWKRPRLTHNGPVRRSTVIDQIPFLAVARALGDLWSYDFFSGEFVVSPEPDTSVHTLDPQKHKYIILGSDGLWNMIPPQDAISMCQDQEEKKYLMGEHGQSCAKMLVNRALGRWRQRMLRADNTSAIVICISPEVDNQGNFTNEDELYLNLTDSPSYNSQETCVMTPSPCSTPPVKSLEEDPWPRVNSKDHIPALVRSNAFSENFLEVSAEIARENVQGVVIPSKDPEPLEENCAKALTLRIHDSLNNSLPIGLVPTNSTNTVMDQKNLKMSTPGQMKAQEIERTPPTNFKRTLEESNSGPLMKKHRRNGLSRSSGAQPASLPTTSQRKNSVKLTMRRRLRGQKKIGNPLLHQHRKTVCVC
# Sequence of Calcium and integrin-binding protein 1 (Homo sapiens) (Q99828 whole entry, looked up): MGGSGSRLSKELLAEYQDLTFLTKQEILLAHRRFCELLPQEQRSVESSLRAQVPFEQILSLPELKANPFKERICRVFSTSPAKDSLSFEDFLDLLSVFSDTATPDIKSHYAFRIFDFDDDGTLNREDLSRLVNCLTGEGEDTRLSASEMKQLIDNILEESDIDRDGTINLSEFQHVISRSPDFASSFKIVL
Structure (SMILES),Potency [1],outcome [2],Potency [3],outcome [4],outcome [5],outcome [6],outcome [7],outcome [8],Potency [9],outcome [10],Potency [11],Potency [12],Potency [13],Potency [14],Potency [15],Potency [16],Potency [17],Potency [18],Potency [19]
CC(C)c1c(C(=O)Nc2ccccc2)c(-c2ccccc2)c(-c2ccc(F)cc2)n1CC[C@@H](O)C[C@@H](O)CC(=O)O,inactive,inactive,inactive,inactive,inactive,inactive,inactive,inactive,inactive,–,–,–,–,–,–,–,–,–,–
NC1[C@H]2CN(c3nc4c(cc3F)c(=O)c(C(=O)O)cn4-c3ccc(F)cc3F)C[C@@H]12 (stereo partly drawn),–,inactive,–,inactive,inactive,inactive,inactive,inactive,–,inactive,inactive,inactive,inactive,–,–,–,–,–,–
N[C@H](C(=O)O)c1ccc(O)cc1,inactive,–,–,inactive,–,inactive,–,inactive,inactive,inactive,inactive,–,inactive,–,–,–,–,–,–
CC(C(O)c1ccc(O)cc1)N1CCC(Cc2ccccc2)CC1 (stereo not drawn),inactive,inactive,–,inactive,inactive,inactive,inactive,inactive,inactive,–,–,inactive,–,inactive,inactive,inactive,inactive,–,–
CCN(CC)CCNC(=O)c1cc(Cl)c(N)cc1OC,inactive,inactive,–,inactive,inactive,inactive,inactive,inactive,inactive,–,–,–,15.5 µM (active),–,inactive,inactive,–,–,–
CNCCCC1c2ccccc2C=Cc2ccccc21,inactive,inactive,–,inactive,inactive,inactive,inactive,inactive,–,–,–,–,3.09 µM (active),–,inactive,inactive,–,inactive,–
C=Cc1c(C)c2cc3[nH]c(cc4nc(cc5nc(cc1[nH]2)C(C)=C5CCC(=O)O)C(CCC(=O)O)=C4C)c(C)c3C=C,inactive,inactive,–,–,–,inactive,–,–,inactive,–,–,–,inactive,inactive,inactive,inactive,inactive,–,25.1 µM (active)
C[C@H]1O[C@@H](n2cc(F)c(=O)[nH]c2=O)[C@H](O)[C@@H]1O,inactive,inactive,inactive,inactive,inactive,inactive,inactive,inactive,inactive,–,–,–,inactive,–,–,–,inactive,–,–
CC1=C(/C=C/C(C)=C/C=C/C(C)=C/C(=O)O)C(C)(C)CCC1,inactive,inactive,inactive,inactive,inactive,inactive,inactive,inactive,–,–,–,–,inactive,–,inactive,inactive,–,–,–
CN(C)CCC=C1c2ccccc2CCc2ccccc21,inactive,inactive,–,inactive,inactive,inactive,inactive,inactive,–,–,–,–,5.49 µM (active) and 9.52 µM (active),–,inactive,inactive,–,inactive,–
CC(C)C(=O)c1c(C(C)C)nn2ccccc12,inactive,inactive,–,inactive,inactive,inactive,inactive,inactive,inactive,–,–,–,inactive,inactive,inactive,inactive,–,–,–
NC(=O)c1ncn([C@@H]2O[C@H](CO)[C@@H](O)[C@H]2O)n1,inactive,inactive,inactive,inactive,inactive,inactive,inactive,inactive,inactive,–,–,–,inactive,–,inactive,inactive,inactive,–,–
Nc1cc(=O)[nH]c(N)n1,inactive,inactive,–,inactive,inactive,inactive,inactive,inactive,inactive,–,–,–,inactive,–,inactive,inactive,inactive,–,–
CCCCN(CCCC)CC(O)c1cc(Cl)cc2c1-c1ccc(Cl)cc1/C2=C/c1ccc(Cl)cc1 (stereo not drawn),inactive,inactive,inactive,inactive,inactive,inactive,inactive,inactive,–,–,–,–,0.347 µM (active),–,–,–,–,–,–
CNC(=O)Oc1ccc2c(c1)[C@]1(C)CCN(C)[C@@H]1N2C,inactive,inactive,–,inactive,inactive,inactive,inactive,inactive,inactive,–,–,–,0.977 µM (active),–,inactive,inactive,–,–,–
C[C@]12CC[C@@H]3c4ccc(O)cc4CC[C@H]3[C@@H]1CCC2=O,inactive,inactive,–,inactive,inactive,inactive,inactive,inactive,inactive,–,–,–,–,–,inactive,inactive,inactive,–,–
CNCC(O)c1ccc(O)c(O)c1 (stereo not drawn),inactive,inactive,–,inactive,inactive,inactive,inactive,–,inactive,–,–,–,–,–,inactive,inactive,–,–,–
C[C@]12C[C@H](O)[C@H]3[C@@H](CCC4=CC(=O)CC[C@@]43C)[C@@H]1CC[C@@H]2C(=O)CO,inactive,inactive,–,inactive,inactive,inactive,inactive,inactive,inactive,–,–,–,inactive,–,inactive,inactive,inactive,–,–
CC(C)(O)c1ccccc1CC[C@@H](SCC1(CC(=O)O)CC1)c1cccc(/C=C/c2ccc3ccc(Cl)cc3n2)c1,inactive,–,–,–,–,inactive,–,–,inactive,inactive,inactive,–,inactive,–,–,–,–,–,–
CCCn1cnc2c1c(=O)n(CCCCC(C)=O)c(=O)n2C,inactive,inactive,–,inactive,inactive,inactive,inactive,inactive,inactive,–,–,–,inactive,inactive,inactive,inactive,inactive,–,–
